Test results as given in PubChem BioAssay AID1851 (National Center for Advancing Translational Sciences (NCATS), 2009).
Several values for one entry are separate records, joined by “and”; a condition that tells them apart may be missing. Identical values can stand only once. Screen size: about 16,000 compounds; about 4,000 (25%) were called active. Inconclusive results (about 26%) are left out. Calls follow the shape of the dose curve; as a rule, active = well fitted curve in the direction sought with a large enough effect; inconclusive = small, poorly fitted or top-dose-only effect, or effect the other way; inactive = no such curve, though single readings can be large or run the other way. These entries were drawn from the full list. The source holds several records for some structures; these can differ, active in one and inactive in another.

target: Cytochrome P450 2C9 (Homo sapiens) (UniProt P11712); experiment: Cytochrome panel assay with activity outcomes; conditions: recombinant CYP, pro-luciferin dealkylation, luminescence, p450-cyp2c9; series mostly up to 57.1 µM; activity, negative = inhibition: at the top concentration
Experimental: The P450 gene superfamily is involved in the metabolism and clearance of xenobiotics. This assay used various human CYP P450 isozymes to measure the dealkylation of various pro-luciferin substrates to luciferin. The luciferin is then measured by luminescence after the addition of a luciferase detection reagent. Pro-luciferin substrate concentration in the assay was equal to its KM for its CYP P450 isozyme. Inhibitors and some substrates limit the production of luciferin, and decrease measured luminescence.
NCGC Assay Protocol Summary:
1, Reagent, 2 uL, Isozyme and Pro-Luciferin
2, Library compounds, 23 nl, 40 uM to 0.24 nM dilution series
3, Controls, 23 nl, Isozyme specific inhibitor
4, Reagent, 2 uL, NADPH regeneration solution
5, Incubation time, 60 min, Isozyme specific temperature
6, Reagent, 4ul, Detection reagent
7, Incubation time, 20 min, Isozyme specific temperature
8, Detection, 1 sec, ViewLux luminescent read
The luciferase-based P450-GloTM Screening Systems were obtained from Promega (Madison, WI) for CYP 1A2 (V9770), CYP 2C9 (V9790), CYP2 C19 (V9880), CYP 2D6 (V9890), and CYP 3A4 Luciferin-PPXE (V9910) and were adapted for 1,536-well microplates and an automated protocol. The control compounds furafylline for 1A2 (F124), sulfaphenazole for CYP 2C9 (S0758), ketoconazole for CYP 2C19 (K1003), quinidine for 2D6 (Q3625), and ketoconazole for 3A4 (K1003) were purchased from Sigma Aldrich (St. Louis, MO). Recombinant P450 enzymes were obtained from baculovirus constructs expressed in insect cells (BD/Gentest).
Medium-binding white solid Kalypsys plates used. Mixtures kept on ice. 1A2: 10 nM 1A2, 100 uM Luc-ME, 100 mM KPO4; 2C9: 10 nM 2C9, 100 uM Luc-H, 25 mM KPO4; 2C19: 5 nM 2C19, 10 uM Luc-H EGE, 50 mM KPO4; 2D6: 5 nM 2D6, 30 uM Luc-ME EGE, 100 mM KPO4; 3A4: 10 nM, 25 uM Luc-PPXE. All amounts are reflected in their final concentration, working concentration is 2x.
NADPH regeneration solution: 1.3 mM NADP+, 3.3 mM glucose-6-phosphate, 3.3 mM MgCl2, 0.4 U/mL glucose-6-phosphate dehydrogenase for all isozymes, 200 mM KPO4 for 3A4. Mixture prepared at RT but kept on ice during automated run.
RT incubation in auxilliary plate hotel for 1A2, 2D6, and 3A4; 37C for 2C9 and 2C19.
Keywords: P450, CYP1A2, CYP2C19, CYP2C9, CYP2D6, CYP3A4, Luciferase, MLSMR, MLSCN, NIH Roadmap, qHTS, NCGC
% is scaled to controls: 0 for no effect and ±100 for the full control effect.

Chain of Cytochrome P450 2C9 (Homo sapiens) (P11712 whole entry, looked up): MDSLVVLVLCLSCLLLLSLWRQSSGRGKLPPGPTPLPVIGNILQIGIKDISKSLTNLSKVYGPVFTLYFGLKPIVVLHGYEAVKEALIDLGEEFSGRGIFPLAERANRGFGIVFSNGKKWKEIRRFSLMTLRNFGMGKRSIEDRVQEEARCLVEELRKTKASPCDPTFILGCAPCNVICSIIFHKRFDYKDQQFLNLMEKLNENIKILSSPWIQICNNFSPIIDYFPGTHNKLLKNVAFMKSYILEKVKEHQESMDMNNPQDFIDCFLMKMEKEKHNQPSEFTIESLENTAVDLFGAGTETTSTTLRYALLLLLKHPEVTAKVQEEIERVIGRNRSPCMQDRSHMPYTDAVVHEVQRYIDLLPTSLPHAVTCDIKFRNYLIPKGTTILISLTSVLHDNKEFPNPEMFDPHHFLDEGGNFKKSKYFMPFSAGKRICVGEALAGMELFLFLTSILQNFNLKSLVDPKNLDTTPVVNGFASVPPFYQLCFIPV

SMILES | AC50 | activity, negative = inhibition
CCc1ccc(OCC(=O)NNC(=O)CSc2ncnc3sc(C)c(C)c23)cc1 | – | 13.8% (inactive)
CC(C)[C@@H](OCc1ccccc1)[C@H](C)/C=N\O[C@@H](C)c1cn([C@H](CO)Cc2ccccc2)nn1 | – | -21.6% [at 11.4 µM] (inactive) and -25.5% [at 11.4 µM] (inactive)
Cc1cc(/C=N\NC(=O)c2cccs2)c(C)n1-c1ccc2ncccc2c1 | 3.16 µM (active) | –
O=C(NC1(C(F)(F)F)C(=O)Nc2c1c(=O)[nH]c(=O)n2-c1ccc(F)cc1)c1cccnc1 (configuration not stated) | – | -9.59% (inactive)
O=C(OC1CCN(c2ncc(C(F)(F)F)cc2Cl)CC1)c1ccccc1 | 10 µM (active) | –
NCCCCC(=O)O | – | -13.6% (inactive)
COc1ccc(/C=C/C(=O)NCc2cn(C)nc2C)cc1COc1ccc(Br)cc1 | 12.6 µM (active) | –
Cc1[nH]c2c(C)cccc2c1CCNC(=O)c1ccc2c(c1[N+](=O)[O-])C(=O)c1ccccc1C2=O | 1.12 µM (active) | –
N#Cc1c(-c2ccccc2)nc2n(c1=O)CCS2 | – | -5.83% (inactive)
CCc1ccc(NC(=O)C2CCN(S(=O)(=O)c3c(C)[nH]c(=O)[nH]c3=O)CC2)cc1 | – | -27.8% (inactive)
CCN(CC)CCOC(=O)C1(c2ccc([N+](=O)[O-])cc2)CCCC1 | inactive | –
C[C@H](c1ccccc1)N1C(=O)[C@H]2[C@@H]3[C@H](O)[C@H](O)CC(=O)[C@H]3CC[C@H]2C1=O | – | 20% [at 11.4 µM] (inactive)
CC1(C)Cc2c(sc3c2C(=O)N(c2ccccc2)C2=NCCN23)CS1 | – | -14% (inactive)
Cc1cccc(CNc2cc(-c3ccc(N(C)C)cc3)ncn2)c1 | – | -14.7% [at 2.29 µM] (inactive)
O=C(c1csnn1)N1CCC2(CCN(Cc3nccs3)CC2)CC1 | – | 2.1% (inactive)
COc1cc(OC)c(C(=O)CCCCN2CCC3(CC2)NC(=O)NC3=O)cc1NS(=O)(=O)c1ccc(C(F)(F)F)cc1 | – | 22.9% (inactive)
CCc1nc(SCC(=O)NCCc2ccccc2)c2oc3ccccc3c2n1 | 1.12 µM (active) | –
CCc1cc(Cl)c(OC)c(C(=O)NC[C@@H]2CCCN2CC)c1O | – | 0.663% [at 25.6 µM] (inactive)
CN(C)c1nc(NCc2ccccc2)nc(N/N=C/c2ccc(Cl)cc2Cl)n1 | – | -11.7% (inactive)
NC(=O)C1CCN(C(=O)OCc2ccccc2)CC1 | – | -21.8% (inactive)
O=C1c2cccnc2C(O)N1C1CCCCC1 (configuration not stated) | – | -10.4% (inactive)
CC(=O)NNc1cccc(Cl)n1 | – | -15.4% (inactive)
N#C/C(=C\Nc1ccccn1)C(=O)c1ccco1 | 3.16 µM (active) | –
COc1ccc2[nH]cc(CCNc3ccnc(-c4ccccc4C(F)(F)F)n3)c2c1 | – | -28.2% [at 2.29 µM] (inactive)

SMILES | AC50 | activity, negative = inhibition
CCCCNC(=O)CSc1nc2cc(OC)c(OC)cc2c(=O)n1Cc1ccc(OC)cc1 | 2.24 µM (active) | –
CCCCOC(OCCCC)[C@H](O)CSc1ccc2ccccc2c1 | 2 µM (active) | –
N#Cc1ccc(CN2CC3(CCN(C(=O)c4cc(C(F)(F)F)cc(C(F)(F)F)c4)CC3)C2)cc1 | – | -15.8% (inactive)
CN(C)c1ccc(-c2cncnc2NCCN2CCOCC2)cc1 | – | 1.82% [at 2.29 µM] (inactive)
Cc1cccc(NS(=O)(=O)c2c(C)n[nH]c2C)c1 | 17.8 µM (active) | –
COc1ccc(S(=O)(=O)NCc2ccc(C(=O)N3CCN(c4ccccn4)CC3)cc2)cc1 | 3.98 µM (active) | –
CCN(CC)S(=O)(=O)c1ccc(OC)c(NC(=O)c2cc([N+](=O)[O-])ccc2Cl)c1 | – | -23.8% (inactive)
CC(C)(SCc1ccccc1)[C@H](N)C(=O)O | – | -5.67% [at 11.4 µM] (inactive)
O=C(Cn1c(=O)n(Cc2ccco2)c(=O)c2c3c(sc21)CCCCC3)c1ccccc1 | 2.51 µM (active) | –
COc1cccc([C@@H]2Oc3ccc(Br)cc3C(=O)[C@H]2O)c1 | 2.51 µM (active) | –
CN(C)c1ncc2nc(-c3ccc(Cl)cc3)c(=O)n(Cc3ccc(F)cc3)c2n1 | – | -15% (inactive)
CC(=O)OC1COC(N2CCc3cc([N+](=O)[O-])ccc32)C(OC(C)=O)C1OC(C)=O (configuration not stated) | 0.891 µM (active) | –
O=C(NC(=S)N(CCCCO)C1CCCCC1)c1sc2ccccc2c1Cl | 7.94 µM (active) | –
COC(=O)N1CCC[C@@]2(CCN(c3ncccn3)C2)C1 | – | 4.65% (inactive)
CC(C)[C@@H](OCc1ccccc1)[C@H](C)/C=N\OC[C@@H](O)[C@@H]1O[C@@H]2OC(C)(C)O[C@@H]2[C@H]1O | – | -22.1% [at 11.4 µM] (inactive)
Cc1nnc(SCc2nc(N)nc(Nc3ccccc3)n2)s1 | 10 µM (active) | –
Cc1ccccc1-c1cc(C(=O)n2cccn2)c2cc(Cl)ccc2n1 | 5.01 µM (active) | –
C[C@@H](CN1CCC(Cc2ccccc2)CC1)[C@H](O)c1ccc(O)cc1 | – | 18.2% (inactive)
Cc1ccccc1C1C(C#N)=C2N=C(N)c3c(sc4c3CCCCC4)N2C2=C1C(=O)CC(C)(C)C2 (configuration not stated) | 3.55 µM (active) | –
CC(C)N(CCC(=O)c1ccc2ccccc2c1)Cc1ccccc1 | 12.6 µM (active) and inactive | –
COC(=O)[C@@]1(Cc2ccccc2)[C@H]2c3cc(C(=O)N4CCCC4)n(Cc4ccc(C(F)(F)F)nc4)c3C[C@H]2CN1C(=O)c1ccccc1 | 5.01 µM (active) | –
COc1cc2nc(N3CCN(C(=O)[C@@H]4CCCO4)CC3)nc(N)c2cc1OC | – | 8.56% [at 25.6 µM] (inactive)
Cc1cc(N2CCN(c3nc4ccccc4s3)CC2)n2ncnc2n1 | – | 4.71% (inactive)
